Legend:
Assay in all cases: PBM binding z-score (relative to random genomic background probes); higher = stronger binding; sequences stand for … in GC…GCGATTGACAGCGTAGAATGAAGG
[1] = test system: PPARg:RXRa DBDmut IVT, anti-RXR (DBD mutation: RXRa K156A/R161A, NR concentration 270 nM, RXRa partner concentration 90 nM)
Outline: (§1)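 Ligand-free nuclear receptor dimers were applied to custom Agilent 4×180K protein-binding microarrays whose double-stranded probes carried direct-repeat seeds, single-nucleotide variants, half-site ablations and random human genomic background sequences in 34-nt variable regions. Incubation lasted 1 h. Binding z-scores were computed against the random background probes from regression-normalized fluorescence.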

[2] = test system: PPARg:RXRa IVT, anti-PPARg (NR concentration 270 nM, RXRa partner concentration 90 nM)
Outline: as §1

[3] = test system: PPARg DBDmut:RXRa IVT, anti-PPARg (DBD mutation: PPARg1 K132A/R137A, NR concentration 270 nM, RXRa partner concentration 90 nM)
Outline: as §1

[4] = test system: PPARg DBDmut IVT, anti-PPARg (DBD mutation: PPARg1 K132A/R137A, NR concentration 270 nM)
Outline: as §1

[5] = test system: PPARg homodimer (NR concentration 180 nM)
Outline: as §1

[6] = test system: PXR:RXRa (NR concentration 270 nM, RXRa partner concentration 90 nM)
Outline: as §1

[7] = test system: PXR homodimer (NR concentration 270 nM)
Outline: as §1

[8] = test system: RARa:RXR (NR concentration 270 nM, RXRa partner concentration 90 nM)
Outline: as §1

[9] = test system: RARa homodimer (NR concentration 270 nM)
Outline: as §1

[10] = test system: RARb:RXRa (NR concentration 270 nM, RXRa partner concentration 90 nM)
Outline: as §1

Sequence	PBM binding z-score [1]	PBM binding z-score [2]	PBM binding z-score [3]	PBM binding z-score [4]	PBM binding z-score [5]	PBM binding z-score [6]	PBM binding z-score [7]	PBM binding z-score [8]	PBM binding z-score [9]	PBM binding z-score [10]
CCTTACGGGTCACTGACAGGTTAAAGCATTTGGA	3.63	4.02	0.71	0.495	4.09	3.98	0.033	5.21	0.619	3.94
CGTCCAAGGTCAGCATGTCAGTGAAAGCGACGTG	2.52	2.35	-0.0905	-0.674	2.58	2.41	0.102	3.01	0.765	4.93
CGTCCAAGTTCAAAGGTCAGTGAAGAGATGACGG	0.396	2.79	0.887	0.712	4.76	6.79	4.04	7.83	2.04	5.11
TCTCGGAGGACACGAAAGTCAGAGCTTTCCAGAG	1.13	0.191	-0.706	-0.594	-0.882	-0.408	-0.694	-0.237	-0.903	1.28
CCTAGCAGGCCAATCTGGGTCACTCCAGGCTTGA	4.25	4.76	-0.633	-1.01	0.639	0.543	-0.635	0.754	-0.716	1.48
ATATGTAGGTTAGATGGGGTCATTCAGACTAGGC	6.56	6.05	2.97	2.15	2.79	6.56	4.01	6.01	1.98	2.93
CGAACTAGGCCATCCAGGACAGTGAATACATTGA	6	5.51	0.953	0.808	0.048	-0.289	-0.148	0.254	0.507	0.809
CCGAATGGGGCAAGGTTACCATAACGCACAGCCA	0.946	1.17	-0.387	-0.659	0.548	0.288	-0.323	0.909	-0.0739	1.75
ATCTATAGGTAACCAAGTTCAGTGAATGCCGAAC	2.37	1.81	0.555	1.09	0.665	2.46	2.08	0.857	0.671	1.3
TCTTGTAGATCAACACGAGGTTAAGAAAGATCGA	1.48	1.07	0.862	1	0.489	1.05	0.0696	1.27	0.374	0.536
TCATATAGGTAAAAGCTAGGTGAAAGTCCGATCT	3.84	2.83	1.06	1.08	0.659	0.255	0.0441	1.01	0.436	0.407
TCTTGTTGATCAATAGAGGTTAAGAAAGTGCGCT	1.5	0.913	0.422	1.13	0.192	2.89	0.147	1.71	0.519	1.05
ATCTCTAGGTAAAACTTCAGTGAATCCCGAGGAT	1.85	1.8	1.22	0.94	-0.0625	-0.0735	0.231	-0.12	0.676	0.128
CCGATTAGGTTATGGGGCATTCAGGCAACGGTGA	2.29	2.29	-0.258	-1.33	1.18	0.0495	-0.245	0.615	0.0747	1.37
ATAATGAGGTTATTAAGATCAGGGAATTGCGGTC	3.45	3.21	1.46	0.952	1.12	1.58	0.876	1.76	0.951	1.47
TCTGCTAGGGCAACGATGGTCAGCTAATCTGCTA	2.18	1.59	-0.859	-1.01	-1.1	-0.375	-0.975	-0.218	-0.818	1.58
CGAACTAGGTCATTGACAGGTCAGTGAATAGTAA	8.05	7.99	2.07	0.617	3.26	3.56	0.482	5.11	0.887	4.25
CATACAGGGTCAGCTCGGCCAGAGTAGGGACGGC	0.771	2.11	1.08	0.134	0.989	2.02	0.0599	2.97	0.394	4
GCATATAGGGAATACAAGGTGAAAGTCCGATTGT	1.83	1.35	0.819	-0.152	0.308	0.0196	-0.0382	1.58	0.263	0.266
CCTATTACTTGACCATAAGGGCAACCGAAGCTCG	0.621	0.836	0.25	1.09	1.41	0.749	1.2	1.05	2.03	1.61
TTACCAAGGTGAGCGGAGGTCGTTGATCCAACTC	1.19	2.32	-0.403	-0.114	-0.196	4.22	0.00572	1.51	-1.17	1.92
ATATGTAAGTTAAGGGTCATTCAGGTTGGTTCGC	1.13	3.7	1.79	1.39	4.41	5.17	2.93	4.86	1.97	3.42
AACGAAAGGTCGTGAGGTGAGTATACAGAAAGGC	0.775	2.28	0.36	0.0984	1.96	3.37	0.132	4.22	0.704	4.04
ATATGTAGGTTATCCGGTCATTCAGTTTGCGCAT	7.35	6.98	1.53	1.86	0.982	1.65	1.86	1.65	0.474	2.19

Sequence	PBM binding z-score [1]	PBM binding z-score [2]	PBM binding z-score [3]	PBM binding z-score [4]	PBM binding z-score [5]	PBM binding z-score [6]	PBM binding z-score [7]	PBM binding z-score [8]	PBM binding z-score [9]	PBM binding z-score [10]
CTCGGAAGGTCGTGCTCAGGTGAGTATACCAAAC	0.012	0.881	-0.0386	-0.266	0.944	1.55	-0.228	2.36	-0.507	2.5
CCTTACGGGTCACTCACAGGTTATAGCATTTGGA	3.1	3.43	0.37	0.401	3.21	3.56	0.559	4.46	1.29	3.77
TCTTGTAGATCAAAGGTTAAAAAAGCCGAAGCCT	2.16	3.58	0.744	0.625	1.22	2.17	0.0944	3.21	0.327	1.69
ATCGAAAGGTCGAAGGTGAGAATACCCACCCGAA	0.14	2.32	0.346	0.631	1.03	3.1	0.0633	4.65	0.941	3.83
ACTAGCAGGCCAAGTTTGGGTCTCTCAAACAAAG	0.491	0.0697	-1.53	-0.788	-1.17	-0.733	-0.734	-0.606	-1.44	0.382
CGAACTAGGTCACGGACAGTGAATCTCCGCACGC	8.66	9.1	8.25	6.07	4.94	2.4	-0.165	3.61	1.22	4.35
ACTATTAGTTGACGTAGGGCAACCGATACGACGC	0.188	0.602	1.2	0.785	0.291	-0.373	0.109	-0.162	0.628	0.773
ATACCAAGGTGATCGTGAGGACGTTGATACTAAC	0.171	1.03	0.678	-0.134	-0.121	0.502	0.387	1.03	0.115	0.704
ACTAGCAGGCCAAGTTTGGGTCACTCAAACAAAG	1.09	1.22	-0.627	-1.37	0.284	0.859	-0.237	1.45	-0.797	1.83
CGAACTAGGTCATTGACATGACAGTGAATAGTAA	8.34	8.44	3.7	2.52	1.93	1.45	-0.208	2.28	0.896	3.62
AATACATGGTCATCGTAGGCCAGAGTACGCACAG	0.199	1.21	0.624	0.968	-0.153	0.3	-0.157	0.574	0.339	1.14
TCTATAAGTTGATTAGGGCAACCGAAACAGCGGA	2.11	1.45	0.91	0.949	0.532	0.227	0.561	0.489	0.661	1.13
TCTCGCAGGACACGAAAGGTCAGAGCTCGACATC	1.62	1.4	0.807	0.509	2.57	3.87	0.38	4.53	1.07	3.95
TCTCGGAGGACACGCAGGTCAGAGCTTTCCAGAG	1	0.776	-0.915	-1.54	0.365	1.1	0.213	1.15	-0.493	2.67
ATCGAAAGGTCGAAGGTGAGTATACCCACCCGAA	0.0439	2.38	0.373	0.686	1.04	2.96	-0.372	3.94	0.591	3.82
CAGCCTTGGTCAGGGCCAGTATAGGAGGAACGTT	-0.703	-0.873	-1.09	-1.73	-1.21	-0.903	-0.901	-0.84	-0.916	0.481
TCATATACGTAAACAGGTGAAAGTCCGTAAGTTA	2.72	1.26	1.21	1.05	1.24	1.19	0.801	1.68	1.67	0.855
CCTACTGGACCACGAAAGGTCATTGATTCAGTGA	3.39	3.26	0.692	0.507	3.78	5.28	2.09	5.61	2.84	4.02
CCTTACGGGTCACGAGATTATAGCACGACGAGCG	4.81	4.72	1.92	0.779	2.33	3.46	0.13	4.62	1.2	4.26
GCTTACGGGTCAAAGGTTTTAGCATGAATAGAAT	4.96	5.14	1.91	1.07	3.2	4.06	0.129	5.58	0.298	3.98
ACAGACAGGTGAGGGAAGGTAACTCAGCTGGACG	0.476	0.747	0.431	-0.614	-0.102	-0.00447	-0.0527	0.343	-0.347	0.622
TAGCCTAGGTCCTGGGCCAGTATACCACGCGAAC	-1.56	-0.0166	-0.0149	-1.32	-1.29	-0.91	-0.893	-0.567	-1.37	-0.156
ATCGAAAGTTCGACGAGGTGAGTATACACCGTTT	-0.191	0.687	0.332	1.16	0.996	1.42	2.24	1.03	-0.0858	2.32
TCTAGCAGGCCAGAGGGTCACTCATGAGGTACGG	0.668	1.02	-0.735	-1.14	0.486	1.64	-0.579	2.5	-0.79	2.24
